The record followed here is ChEMBL document CHEMBL4513216, “Probing the Open Global Health Chemical Diversity Library for Multistage-Active Starting Points for Next-Generation Antimalarials” (ACS Infect Dis, 2020).

Among all 68,000 compounds or so, about 2,700 (4%) showed an effect of 50% or more. The sample holds strong results, similar compounds and a random draw of the others, so the mix is not that of the screen.

The test system of this test is Plasmodium berghei. In words: Screen against P. berghei liver stage (PbLuc), transformed with Luciferase, at 2uM. Type of test: functional, HepG2. The note with it: tested at 2 uM.
For the compound `Cn1cc(C(=O)N2CCCN(C3Cc4ccccc4C3)CC2)cn1`, the INHIBITION was determined as 55.66%.

`CCNC(=O)NC[C@H]1C[C@@H]2CCN1C[C@@H]2c1cc(-c2cccs2)nn1C`: the INHIBITION was 60.6%.

For `O=c1[nH]c2cn(-c3ccc(F)cc3)c(=O)n2n1Cc1cccc(Cl)c1`, the INHIBITION is on record as 58%.

Take `c1cnc(N2C[C@H]3CCN(Cc4ccncc4)C[C@H]3C2)nc1`: the INHIBITION is reported as -20.87%.

In the case of `COc1cccc2c1OCC(CNC(=O)Cc1cnccn1)C2` (centres undefined), the INHIBITION is -20.89%.

Consider `Cc1cnc(CN2CCOC(CNc3cccnn3)C2)cn1` (centres undefined), for which the INHIBITION is given as 18.31%.

In the case of `Cn1ncnc1CNc1ccccc1C(=O)NC(C)(C)C`, the INHIBITION was -38.42%.

As to `Cc1cc(CN2CCN(CC(O)c3ccc(C)c(C)c3)CC2)no1` (centres undefined), the INHIBITION came out at -29.69%.

Turning to `CC[C@@H]1N(Cc2ccncc2)CCC[C@]12CCC(=O)N2CCOC`, the INHIBITION is reported as 28.86%.

Consider `CCn1cc(CNc2ccc(F)c(N3CCCS3(=O)=O)c2)cn1`, for which the INHIBITION is reported as 67.51%.

With `CCC(C)N(Cc1ccsc1)C(=O)c1ccc2[nH]nnc2c1` (centres undefined), the INHIBITION worked out at 38.24%.

Consider `Cc1cccc(OCCC(=O)N2CCCN(CC(N)=O)CC2)c1C`, for which the INHIBITION is listed as -5.2%.

`CCC(=O)Nc1ccc2c(c1)C1(CCOCC1)CN2CCF`: the INHIBITION was found to be -24.5%.

For the compound `c1ncn(CCNC2CCCN(Cc3noc(C4CC4)n3)C2)n1` (centres undefined), the INHIBITION came out at 54.29%.

In the case of `O=C(NCc1ccco1)N1CCN(Cc2ccc3c(c2)CCO3)CC1`, the INHIBITION is on record as 9.17%.

For `COc1ccnc(N2C[C@H]3CC[C@@H](C2)N(CC2CC2)C3)n1`, the INHIBITION was determined as 57.41%.

As to `CC(CNC(=O)N1CCN(c2ncccn2)CC1)Cc1cccs1` (centres undefined), the INHIBITION was 5.82%.

Consider `NC(=O)N1CCC2(CCN(C(=O)c3cccnc3)CC2)C1`, for which the INHIBITION is given as -14.06%.

In the case of `COCCCN1CC2(CCN(Cc3ncc[nH]3)CC2)CC1=O`, the INHIBITION is given as 25.13%.

`CC(C)c1nn(C)c(N(C)C)c1CNCc1ccnc(N(C)C)c1`: the INHIBITION was 1.36%.

As for `Cc1ccc(-c2ccc(Cl)nn2)cc1S(N)(=O)=O`, the INHIBITION was determined as -62.18%.

Take `CCn1cnnc1CNC(=O)N1CCC(O)CC1`: the INHIBITION came to -0.05%.

In the case of `Cc1ccc(C(=O)N2CCC3(CC2)CN(CCN(C)C)C(=O)O3)c(F)c1`, the INHIBITION worked out at 57.34%.

In the case of `CCCC(=O)N(CCCN1CCOCC1)c1nc2c(C)c(C)ccc2s1`, the INHIBITION is -3.67%.

With `Cc1nc(CN2CCCN(Cc3nc4c(F)cccc4[nH]3)CC2)no1`, the INHIBITION was 27.86%.

For the compound `CC(=O)c1cc(CC(=O)N2CCN(CCOc3ccccc3)CC2)cs1`, the INHIBITION is -18.33%.

Take `CCOCC(=O)N1C[C@@H](O)[C@H](NC(C)=O)C1`: the INHIBITION is -24.98%.

Consider `CN(CCO)CC1COCCN1C(=O)CCC1CCCC1` (centres undefined), for which the INHIBITION is given as 69.06%.

For the compound `O=C(COCC1CC1)N1CCCC(n2cccn2)C1` (centres undefined), the INHIBITION is on record as -5.7%.

As to `Cc1cnn(CCNCc2ccc(OCc3cccnc3)cc2)c1`, the INHIBITION came out at 88.86%.

In the case of `COc1ccc(OCc2cc(C(=O)N3CC=CC3)n[nH]2)c(Cl)c1`, the INHIBITION is listed as 27.77%.

With `Cc1n[nH]c2c1C(c1ccncc1)SCC(=O)N2` (centres undefined), the INHIBITION is 19.08%.

Consider `CCNc1cc2c(nn1)CCN(C(=O)c1ccc3c(c1)OCO3)C2`, for which the INHIBITION was determined as -17.37%.

On to `CCc1nc(CN2CCCN(c3ncnc4ccccc34)CC2)no1`, for which the INHIBITION was found to be -50.34%.

With `O=C(Cn1cc(I)cn1)N1CCCC1`, the INHIBITION came out at 34.34%.

Consider `COc1ccc(C[C@H]2CN(C(=O)c3ccc(C)nc3)CC[C@@H]2OC)cc1`, for which the INHIBITION is 15.57%.

Take `CC(C)c1nsc(NC2CCOC3(CCCC3)C2)n1` (centres undefined): the INHIBITION is on record as 30.06%.

Regarding `COc1cc(C)c(C(C)NC(=O)Nc2nnc(C)s2)cc1OC` (centres undefined), the INHIBITION turned out to be 39.48%.

With `O=C(O)C(c1ccc2c(c1)OCCO2)N1CCCCCC1` (centres undefined), the INHIBITION was 19.56%.

In the case of `COc1c(CNC2CCc3cc(F)ccc32)c(C(C)C)nn1C` (centres undefined), the INHIBITION is -52.77%.

Consider `Cn1ncc2c(NCCOCc3ccccc3)nc(C3CCCC3)nc21`, for which the INHIBITION worked out at -19.29%.

As for `CNC(=O)C(C)(C)N1CCC[C@H]1C(=O)NC(C)(C)C`, the INHIBITION is on record as 30.4%.

With `Cc1cc(C)n(CC2CCCN2C(=O)Cc2c(C)nn(C)c2C)n1` (centres undefined), the INHIBITION is given as -15.05%.

Turning to `CS(=O)(=O)N1CCC[C@H]1c1ncnn1-c1ccc2c(c1)OCO2`, the INHIBITION turned out to be -13.17%.

Consider `CNc1nc(C(=O)NCC2CCOc3ccccc3C2)cs1` (centres undefined), for which the INHIBITION is given as 76.82%.

On to `COc1ccc(S(=O)(=O)NCCCc2ccc(N(C)C)cc2)cc1F`, for which the INHIBITION is 25.53%.

Turning to `c1ccc2oc(CCCN3CCOC(Cn4cccn4)C3)nc2c1` (centres undefined), the INHIBITION is 14.11%.

With `Cc1nc(C)n(CC2CCCN2CC(=O)NC2CCOCC2)n1` (centres undefined), the INHIBITION was 32.76%.

Consider `CCc1nccn1C1CCCN(C(=O)c2cncnc2C)C1` (centres undefined), for which the INHIBITION is recorded as 4.41%.

On to `CN(C)c1cc(C(=O)NCC2(c3ccc(F)cc3)CC2)ccn1`, for which the INHIBITION is reported as 87.73%.

For the compound `Cc1cccc(C(=O)Nc2ccc(OC3CCN(C)CC3)cc2)c1`, the INHIBITION was determined as 11.63%.

In the case of `Cc1cc(-c2nc(-c3ccccn3)nn2C2CCN(C)CC2)nc(C)n1`, the INHIBITION is recorded as 14.19%.

`O=C(c1cocn1)N1CCC2(CC1)CC(OCC1CC1)CO2` (centres undefined): the INHIBITION is listed as 1.33%.

With `CN(CCCc1ccc(C(F)(F)F)cc1)Cc1nccn1C`, the INHIBITION was found to be 59.08%.

Consider `O=C1CC[C@H]2CN(Cc3cccc(F)c3)CC[C@H]2N1CCc1c[nH]cn1`, for which the INHIBITION is given as -13.3%.

Turning to `CC(C)(C)CCNc1nccc(-c2c[nH][nH]c2=O)n1`, the INHIBITION turned out to be 22.5%.

In the case of `Cc1nnc2n1CCN(C(=O)c1cnc3c(cnn3C(C)C)c1)C2`, the INHIBITION is on record as 17.48%.

With `Fc1cccc(C(NCc2ncc[nH]2)c2ccccc2)c1` (centres undefined), the INHIBITION is given as 14.52%.

Consider `Cc1cnnn1Cc1nnn2c1CN(Cc1cccs1)CCC2`, for which the INHIBITION amounted to 12.29%.

In the case of `O=C(C1CCOCC1)N1C[C@@H]2CC[C@H]1CN(Cc1ccncc1)C2`, the INHIBITION was -21.32%.

For `Cc1cc(NC(=O)C(C)Cn2cc(Br)cn2)no1` (centres undefined), the INHIBITION worked out at 0.55%.

Regarding `O=C(N[C@@H]1CCN(c2nc3ccccc3o2)C[C@H]1O)c1cnccn1`, the INHIBITION was 26.3%.

In the case of `Cc1cc(-c2c(C)c(-c3cnn(C)c3)nc(N)c2C#N)oc1C`, the INHIBITION was 23.43%.

As to `Cc1ccc2nnc(C(=O)NCCCn3cccn3)nc2c1`, the INHIBITION was -41.49%.

On to `CC(C(=O)Nc1ccc2ccccc2c1)N1CCC(n2ccnc2)CC1` (centres undefined), for which the INHIBITION was determined as -17.84%.

`Cc1nnc(SCC(=O)N2CCc3[nH]nc(C4CCC4)c3C2)o1`: the INHIBITION is listed as 22.34%.

Consider `O=C(CC1CC1)N1CCc2ncc(Cn3cncn3)n2CC1`, for which the INHIBITION is 31.73%.

Consider `CCN(CC)S(=O)(=O)N1CCCC1c1cccc(Nc2ncc(C)s2)n1` (centres undefined), for which the INHIBITION stood at 56.16%.

Turning to `Cn1ncc2c1CCCN(C(=O)C1CCC1)C2`, the INHIBITION turned out to be 7.46%.
